Reference: PubChem BioAssay (NCI)
This is part of a sample that, as a whole, favours compounds with a hit. Of some 83,000 tested, about 20% had one in any assay.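 Activity criterion: percent growth below 10, measured after cells in 96-well plates were exposed to a single compound concentration for 48 hours.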 Unmarked numbers belong to inactive results. Active and inactive are the calls of the source.

Key:
Assay in all cases: NCI-60 one-dose screen, 48 h (100 = growth as untreated, 0 = no growth, -100 = all killed)
Details in all cases: 10 µM unless noted
DU-145 prostate = tested on: DU-145 prostate
K-562 leukemia = tested on: K-562 leukemia
MALME-3M melanoma = tested on: MALME-3M melanoma
MDA-MB-231 breast = tested on: MDA-MB-231 breast
RXF 393 renal = tested on: RXF 393 renal
SF-268 CNS = tested on: SF-268 CNS
SF-295 CNS = tested on: SF-295 CNS
SF-539 CNS = tested on: SF-539 CNS
UACC-257 melanoma = tested on: UACC-257 melanoma
M14 melanoma = tested on: M14 melanoma

Row | Compound | growth (DU-145 prostate) | growth (K-562 leukemia) | growth (MALME-3M melanoma) | growth (MDA-MB-231 breast) | growth (RXF 393 renal) | growth (SF-268 CNS) | growth (SF-295 CNS) | growth (SF-539 CNS) | growth (UACC-257 melanoma) | growth (M14 melanoma)
1 | CC(=O)c1sc2sc(C(C)=O)c(C)c2c1C | 111% | 95.5% | 126% | 101% | 93% | 97.1% | 105% | 85.1% | 81.3% | 107%
2 | CS(=O)(=O)Nc1cc(-c2ccc3ncc(C#N)c(Nc4ccc(F)c(Cl)c4)c3c2)cnc1Cl | 10.2% | 16.2% | -38.6% (active) | -0.718% (active) | -39.2% (active) | 8.18% (active) | -28.2% (active) | -27.4% (active) | 4.72% (active) | 11.2%
3 | CSC1=Nc2c(c(C)c(-c3ccccc3)n2CCCC(=O)O)C2=NC(=O)C[C@H](C)N12 | 115% | 101% | 102% | 138% | 106% | 110% | 106% | 85.5% | 108% | 102%
4 | C=C1C(=O)O[C@H]2[C@H]1CC/C(COC(=O)c1ccc(C(=O)O)s1)=C\CC[C@@]1(C)O[C@@H]21 | 18.6% | 3.11% (active) | 3.09% (active) | -3.52% (active) | -56% (active) | 24.2% | 81% | -25.7% (active) | 52.7% | 23.1%
5 | COc1ccc2cc(-c3ccnc4c(N=Nc5ccc(Cl)cc5)c(N)nn34)ccc2c1 | 105% | 86.5% | 97.8% | 101% | 115% | 101% | 102% | 103% | 84.2% | 92.8%
6 | COc1ccc(CCN2C(=O)/C(=C/c3ccc(C4Oc5ccccc5C5CC(c6ccccc6)=NN54)cc3)SC2=S)cc1 (stereo not given) | 110% | 100% | 102% | 92.3% | 107% | 99.2% | 105% | 98.5% | 109% | 102%
7 | COc1cc(Cl)c(C)cc1NC(=O)c1cc2ccccc2cc1O | 26.4% | 14.5% | -8.31% (active) | -23.8% (active) | 11.7% | 24% | -15.1% (active) | 22.1% | -1.4% (active) | 24.1%
8 | O=C(/C=C/c1ccc(Oc2ccc(Br)cc2)cc1)c1ccc(Br)cc1 | 102% | 91.8% | 98% | 101% | 100% | 101% | 100% | 102% | 98.1% | 93.5%
9 | CCN1C(=O)N(CC)C2C1NN=c1s/c(=C3\C(=O)N(CC(C)C)c4ccccc43)c(=O)n12 (stereo not given) | 10.4% | 10.5% | 59.6% | 12.3% | 21.9% | 54.9% | 6.8% (active) | -23.5% (active) | 65.5% | 18.8%
10 | COc1cc(NC(=O)c2cncnc2Nc2ccc3c(ccn3Cc3ccccn3)c2)cc(OC)c1 | 65.4% | 17.1% | 44.7% | 50.6% | 42% | 63.1% | 35% | 48.2% | 68% | 36.5%
11 | CCn1c(-c2cc3c([nH]c4ccccc43)c(-c3cccc(O)c3)n2)n[nH]c1=S | 62.3% | 14.3% | 51% | 46.9% | 8.59% (active) | 48.3% | 36.8% | 30% | 41% | 18.1%
12 | C[C@@H]1O[C@@H](O[C@@H]2C[C@H](c3ccc4c(c3O)C(=O)C3=C(C4=O)[C@@]4(O)C(=O)C[C@](C)(O)C[C@@]4(O)C=C3)O[C@H](C)[C@H]2O)CC[C@@H]1O[C@H]1C[C@@H](O)[C@H](O)[C@@H](C)O1 | 110% | 94.4% | 65.4% | 105% | 113% | 87% | 102% | 100% | 98.4% | 110%
13 | C=CCOC(=O)C1=C(C)N(CC)C(=O)NC1c1c(Cl)n(C)c2ccccc12 (stereo not given) | 106% | 99.1% | 99.3% | 96.7% | 108% | 92.9% | 88.6% | 98.4% | 98.4% | 88.6%
14 | COc1ccc(Cn2cc(C(=O)N=Nc3c(O)[nH]c4c(C)cccc34)nn2)cc1 | 60.4% | 63.2% | 40.5% | 51% | 81.9% | 87.3% | 111% | 80.1% | 93.7% | 71.9%
15 | COc1ccc(C#Cc2ccc(=O)oc2-c2cc(OC)c(OC)c(OC)c2)cc1O | 58.5% | 16.8% | 38.8% | 59.9% | 57.8% | 69.7% | 23.5% | 47.6% | 53% | 33.9%
16 | Cc1c(Cl)cccc1C(=O)Nc1nc2c(s1)CN(C(=O)c1ccc(C(F)(F)F)cc1)CC2 | 15.7% | 10.3% | 44.6% | 34.4% | 21.9% | 38.4% | 25.1% | -24.5% (active) | 63.7% | 10.2%
17 | CC1(C)CC[C@]2(C(=O)N[C@H](CO)Cc3ccccc3)CC[C@]3(C)C(=CC[C@@H]4[C@@]5(C)CCCNC(C)(C)[C@@H]5CC[C@]43C)[C@@H]2C1 | 93.7% | 1.94% (active) | 106% | 70.1% | 78.4% | 85.7% | 102% | 90.4% | 106% | 71.4%
18 | COc1ccc(C2=CC(c3cc(OC)c(OC)c(OC)c3)n3ncnc3N2)cc1 (stereo not given) | -24.7% (active) | 9.56% (active) | 75.8% | 8.42% (active) | 71.1% | 31.4% | 13.5% | -1.69% (active) | 56.5% | -2.18% (active)
19 | Nc1nc(N)c2c(n1)NC(c1cccc(Nc3ccnc4cc(C(F)(F)F)ccc34)c1)CC(c1ccccc1)=N2 (stereo not given) | 71.9% | 13.5% | 67% | 58.5% | 44.9% | 52.3% | 50.1% | 77.1% | 69% | 30.2%
20 | C[C@H](CCCC(=O)NCC#CCN1CCN(C)CC1)[C@H]1CC[C@H]2[C@@H]3CC[C@@H]4CC(=O)CC[C@]4(C)[C@H]3CC[C@]12C | 102% | 57.9% | 65.7% | 102% | 86.3% | 95.5% | 106% | 78.6% | 96.3% | 85.1%
21 | Fc1ccc(Cn2cc(CSc3nc4ccccc4o3)nn2)cc1 | 108% | 95.3% | 107% | 97.1% | 105% | 95.4% | 97% | 100% | 105% | 97%
22 | O=C(Nc1cnc(Nc2ccc(N3CCOCC3)nc2)nc1Oc1ccc(C(F)(F)F)cc1)c1ccncc1 | 66% | 78.7% | 96.9% | 94.5% | 93.1% | 86.3% | 104% | -53.1% (active) | 92.8% | 99%
23 | Cc1ccnc(Nc2ccc([N+](=O)[O-])c(NCCN3CCOCC3)n2)c1 | 10.1% | 6.76% (active) | 89.3% | 42.4% | 70.4% | 31.9% | 35.8% | 6.71% (active) | 86.2% | 24.1%
24 | COc1cccc(/C=C/C(=O)c2cc3c(N)c(C(=O)Nc4cccc5ccccc45)sc3nc2C)c1 | 7.62% (active) | 10.4% | 33.5% | -3.88% (active) | -31.6% (active) | 15.3% | 15.5% | -67.3% (active) | 61.7% | 2.46% (active)
25 | C/C(Cc1ccc(Cl)cc1)=C(\c1ccc(OCCCN(C)C)cc1)c1ccc(OC(=O)Cc2ccccc2)cc1 | 106% | 91.8% | 111% | 108% | 109% | 97.6% | 100% | 105% | 103% | 109%
26 | COC1=C(C)C(=O)N2[C@@H]1[C@H](c1ccccc1)OC21C=CC(=O)C=C1 | 4.7% (active) | 6.14% (active) | -12.3% (active) | 11.9% | -69.2% (active) | 1.71% (active) | 90.3% | -69% (active) | -12.8% (active) | -43.8% (active)
